Source: PubChem
Rows were chosen to be rich in hits. Some 6.3% of all compounds tested hit in one or more screens of this group.
DPM-DC inhibit: blocks S. pneumoniae diphosphomevalonate decarboxylase. purified DPM-DC, PK/LDH coupled NADH fluorescence. calls only at 10 µM. hit rate 0.49% among 65,000. AID 556;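 active means the 320 compounds with the highest percent inhibition in the single-dose primary screen, excluding strongly autofluorescent ones, cut at about 32% in these data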;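 further: kinetic rate of NADH fluorescence loss reporting ADP formed by the decarboxylase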
A340 absorber: compound absorbs light at 340 nm; compound absorbance at 340 nm, fold over control; fold change at 10 µM; 65,000 tested, under 10 active;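 active means at 10 µM dose, initial 340 nm absorbance at least 2 fold that of control wells; inactive means change under 2 fold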;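 further: initial absorbance extrapolated from kinetic A340 decline of NADH oxidation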
NADH enzymes: inhibitors of enzymes used to reach an NAD/NADH endpoint; coupled PK/LDH NADH assays, four targets; IC50, µM (top dose mostly 10 µM), for the others: top-dose inhibition; hit rate 0.02% among 65,000;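 active means single-dose screening hits from any of four coupled enzyme assays that gave an IC50 when retested across doses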;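 further: the DPM-DC format reads NADH fluorescence rather than 340 nm absorbance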
Spn PMK inh: inhibitors of Streptococcus pneumoniae phosphomevalonate kinase; purified PMK, PK/LDH-coupled NADH absorbance 340 nm; inhibition, % at 10 µM; hit rate 0.49% among 65,000;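 active means top-ranked compounds by inhibition in the single 10 µM screen, taking a fixed number of the strongest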;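 further: 0% = full reaction with DMSO carrier and 100% = background rate without enzyme reaction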
MK inhibit: S. pneumoniae mevalonate kinase inhibition | purified MK, PK/LDH-coupled NADH absorbance 340 nm | inhibition, % at 10 µM | hit rate 0.48% among 65,000;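 active means ranked among the strongest by inhibition in the single 10 µM screen, a fixed top-ranked set picked for dose follow-up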
Autofluor 339: intrinsic fluorescence of library compounds, ex339/em460 – biochemical, MLSMR library, data from DPM-DC assay, artefact control, profiling panel | compound autofluorescence, ex339/em460 nm, NADH buffer; hits give high values; 1 = no-compound wells, NADH background | fluorescence fold increase at 10 µM | AID 709 | hit rate 5.5% among 65,000;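 active means at 10 µM, mean starting fluorescence two-fold or more over control wells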;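 further: signal is the first read of a kinetic run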
The depositor's hits bear a star; i = inactive; nt = no result shown; + = active, no number.

SMILES	DPM-DC inhibit	A340 absorber	NADH enzymes	Spn PMK inh	MK inhibit	Autofluor 339
CCOc1nc(-c2ccc(OC)cc2)ccc1-c1noc(-c2ccncc2)n1	i	1.1	5%	0	2	3*
COc1ccccc1-c1cc(C(F)(F)F)nc(S(=O)(=O)CCCC(=O)NC(C)C)n1	i	1.1	11%	17	7	1.9
CCOC(=O)C1CCCN(Cc2cc(OC)c(O)c(OC)c2)C1 (stereo not given)	i	1.1	17%	0	50*	1.1
Cc1cc(NC(=O)CSc2nc(-c3cccs3)cc(C(F)(F)F)n2)no1	i	1.1	6%	15	0	1.2
CCOC(=O)C1CCCN(Cc2ccccc2C)C1 (stereo not given)	i	1.1	14%	0	42*	1.1
Cn1c(C(=O)NCCC2=CCCCC2)cc2c(=O)n3ccccc3nc21	nt	1	3%	9	5	3.5*
O=C(O)c1ccccc1NCN1C(=O)C2CC=C(Cl)CC2C1=O (stereo not given)	i	1	9%	12	0	2.6*
COc1ccc2[nH]c(=O)c3c(c2c1)OC(C)(C)C=C3	i	1.1	14%	13	1	2.5*
COCC(=O)Nc1nnc(SCC(=O)NCc2cccs2)s1	i	0.97	4%	8	4	1.1
O=c1c2ccccc2nc(-c2ccoc2)n1CCc1ccccc1	i	1.1	0%	0	0	1.1
O=C(CSc1ncccc1C(=O)O)NCc1ccc(F)cc1	i	1.1	5%	9	6	1.1
CON(C)c1nc(OCCNC(=O)OCc2ccc(Cl)cc2Cl)nc(N(C)C)n1	i	1	9%	25*	0	0.99
COc1ccc2[nH]c(=O)c(C(c3nnnn3CC3CCCO3)N3CCc4ccccc4C3)cc2c1 (stereo not given)	i	1	7%	8	5	3*
CCc1cc(=O)oc2cc(C)cc(O)c12	i	1.1	7%	15	6	1.1
O=C(NCc1ccco1)c1cnn2c(C(F)F)cc(-c3ccccc3)nc12	i	1.1	12%	4	11	2.1*
Cc1cccc(-c2nc(CS(=O)CC(=O)NC3CCCC3)c(C)o2)c1 (stereo not given)	i	1.1	3%	5	2	1.1
NC(=O)CSc1nnc2sc3ccccc3n12	i	1	4%	7	6	1.1
CN(Cc1c(F)cccc1Cl)c1ccc(S(=O)(=O)N2CCOCC2)cn1	i	1	8%	10	0	2.6*
OCCN(Cc1ccccc1)Cc1cccc(C(F)(F)F)c1	i	1.1	13%	1	37	1.1
Cc1c(OC(=O)CNC(=O)OC(C)(C)C)ccc2c3c(c(=O)oc12)CCC3	nt	1	6%	3	8	3.9*
N#CC(C(=O)NC1CCCCC1)c1nc2ccccc2nc1N1CCCCC1 (stereo not given)	+	1.1	55%	41*	31	1.8
COc1ccc(OCC(=O)Nc2ccc(S(=O)(=O)N3CCCCCC3)cc2)cc1	i	1	8%	12	11	1.1
COc1ccc(-c2nc(C#N)c(N3CCCCCC3)o2)cc1OC	nt	1.1	15%	16	13	3.9*
CC(C)CN1CN(S(=O)(=O)c2cccs2)c2nc3ccccc3nc21	i	1.1	5%	7	9	1.4
CC1(C)CC(=O)N(c2ccccc2)C1(C)O (stereo not given)	i	1	3%	1	5	1.1
SMILES	DPM-DC inhibit	A340 absorber	NADH enzymes	Spn PMK inh	MK inhibit	Autofluor 339
CCC1CCCN1Cn1cnc2c([nH]c3ccc(OC)cc32)c1=O (stereo not given)	nt	1	2%	3	12	3*
CCOC(=O)Cc1[nH]nc2c1C(c1ccoc1)C(C#N)=C(N)O2 (stereo not given)	i	1	3%	4	4	1
c1csc(-c2cnc3ccccc3n2)c1	nt	1	5%	7	2	3.6*
COc1ccc(-c2cc(C(=O)N3CCOCC3)c3cc(C)ccc3n2)cc1	nt	1.1	1%	0	2	3.7*
CCOc1ccccc1C(=O)Nc1ccc2nc(N3CCN(c4ncccn4)CC3)cc(C)c2c1	nt	1.1	7%	9	4	2.2*
COc1ccc(Cc2nc3ccc(S(N)(=O)=O)cc3[nH]2)cc1OC	i	0.98	5%	10	0	1.1
CC1(C)CC(=O)C(C=NCCN2CCN(CCCCS(=O)(=O)O)CC2)=C(O)C1	i	1	6%	17	0	1
CNc1oc(-c2ccc(OCc3ccccc3)cc2)nc1C#N	i	1.1	9%	14	12	1.4
c1ccc(C2Nc3ccccc3-c3nc4ccccc4n32)nc1 (stereo not given)	nt	1.1	5%	1	9	2.3*
CN1CCc2c(sc3c2c(=O)n(-c2ccccc2)c2nnc(SCc4ccccc4F)n32)C1	i	1.1	4%	9	2	1.2
CCOC(=O)c1c(NC(=O)c2cccs2)sc(C)c1CC	nt	1.1	2%	0	4	2.2*
Cc1ccc(NC(=O)N2CCC(c3nc4c(nnn4Cc4cccc(Cl)c4)c(=O)[nH]3)CC2)cc1	i	1	3%	5	4	1.1
COC(=O)c1cnn2c(C)c(Cc3cccc(F)c3)c(C)nc12	nt	1.1	8%	11	4	2.1*
CCCCCn1c(=NC(=O)c2ccco2)c(C(=O)OCC)cc2c(=O)n3ccccc3nc21	i	1.1	9%	9	5	3*
CCOC(=O)c1ccc(N2C(=O)C(O)=C(C(C)=O)C2c2ccc(O)c(OC)c2)cc1 (stereo not given)	i	1.1	4%	7	5	1.1
Cc1ccc(S(=O)(=O)N2CCN(Cc3ccccc3C(F)(F)F)CC2)cc1	i	1.1	16%	5	44*	1
COc1cccc2cc(C(=O)N3CCN(c4ccccc4F)CC3)c(=O)oc12	i	1	10%	29*	0	1.2
Cc1cc(N2CCC(N(C)C3CCCC3)CC2)nc2cc(O)ccc12	nt	1.2	6%	7	5	2.2*
Cc1cccc(CCNC(=O)C2CCC(CNc3c(N4CCCC4)c(=O)c3=O)CC2)c1 (stereo not given)	i	1.1	8%	14	9	1.1
Cn1c(-c2ccccc2)c(CCO)c2ccccc21	i	0.99	2%	0	0	1.4
Cc1nc2nc(-c3cccnc3)nn2c(C)c1Cl	i	1	2%	9	8	1
O=C(c1ccc(C(=O)N2CCN(c3ccccc3F)CC2)nc1)N1CCN(c2ccccc2F)CC1	i	1	3%	3	6	1.2
N=c1c(S(=O)(=O)c2ccccc2)cc2c(=O)n3ccccc3nc2n1CC1CCCO1 (stereo not given)	i	1	10%	4	6	3.1*
Cc1ccc2nc(-c3cccnc3)oc2c1	i	1	15%	12	8	2.7*
COC(=O)c1[nH]c2ccc(C)cc2c1NC(=O)CCN1CCN(C2CCCCC2)CC1	i	1.1	6%	2	3	2.9*
CN(C)S(=O)(=O)c1cccc(C(=O)C2=C3SC=C(c4ccccc4)N3CC2)c1	+	1.1	37%	0	10	1.1
